Several values for one entry are separate records, joined by “and”; a condition that tells them apart may be missing. Equal entries are not always repeated. Inconclusive results are not listed. A call without a number means that no potency is given here. Some structures have more than one record in an assay (separate samples or runs), and their calls can disagree. Activity calls are given as the source filed them. Unless noted, calls come from the whole dose curve; as a rule, active = well fitted curve in the direction sought with a large enough effect in the repeat runs; inconclusive = weak or mixed curves; inactive = no such curve, though single readings can be large; an effect the other way counts as inactive or inconclusive.
What was measured:
[1] = qHTS assay to identify small molecule antagonists of the estrogen related receptor (ERR) signaling pathway from Tox21 library - cell viability counter screen (AID 1224834); note: nearly all actives have a fitted effect of over 30% in size
Outline: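 ERR reporter cells, 2,000 per well, rested 6 h, then exposed to compound in DMSO for 17.5 hours at 37 C. Viability read as fluorescence after 30 min with CellTiter-Fluor.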

[2] = target: Luciferin 4-monooxygenase (Photinus pyralis) (UniProt P08659); test: qHTS assay to identify small molecule inhibitors of firefly luciferase (AID 1224835); note: nearly all actives have a fitted effect of over 25% in size; note: potency is the fitted concentration of half-maximal effect
Outline: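 Quantitative HTS format; KM concentrations of both substrates. Purified P. pyralis FLuc activity quantified from luminescence images.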

[3] = qHTS assay to identify small molecule agonists of the constitutive androstane receptor (CAR) signaling pathway - cell viability counter screen (AID 1224836); note: nearly all actives have a fitted effect of over 45% in size
Outline: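 Multiplexed viability check: HepG2-CYP2B6-hCAR cells, 15-point compound dosing, 0.75 uM PK11195 final, 23 h at 37 C, CellTiter-Fluor fluorescence.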

[4] = qHTS assay to identify small molecule antagonists of the constitutive androstane receptor (CAR) signaling pathway - cell viability counter screen (AID 1224837); note: nearly all actives have a fitted effect of over 45% in size
Outline: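 HepG2 cells stably carrying hCAR and CYP2B6-2.2kb reporter, stimulated with 50 nM CITCO and compounds at 15 concentrations for 23 h at 37 C. Viability measured by CellTiter-Fluor fluorescence.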

[5] = target: Nuclear receptor subfamily 1 group I member 3 (Homo sapiens) (UniProt Q14994); test: qHTS assay to identify small molecule antagonists of the constitutive androstane receptor (CAR) signaling pathway (AID 1224838); note: nearly all actives have a fitted effect of over 40% in size
Outline: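 HepG2 cells stably carrying hCAR and a CYP2B6-2.2kb luciferase reporter, seeded 4 hrs before compound (15 concentrations). Stimulated with 50 nM CITCO for 24 hr at 37 C. ONE-Glo luminescence read after 30 min at room temperature.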

[6] = target: Nuclear receptor subfamily 1 group I member 3 (Homo sapiens) (UniProt Q14994); test: qHTS assay to identify small molecule agonists of the constitutive androstane receptor (CAR) signaling pathway (AID 1224839); note: nearly all actives have a fitted effect of over 15% in size
Outline: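 Using human hepatoma HepG2 cells engineered with hCAR and a CYP2B6-2.2kb reporter, 15-concentration compound series were incubated 24 h alongside PK11195 at 0.75 uM final, with luminescence quantified afterwards.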

[7] = qHTS assay to identify small molecule antagonists of the estrogen related receptor signaling pathway with the pleiotropic PPARgamma coactivator (PGC) from Tox21 10K library - cell viability counter screen (AID 1224840; active = well fitted cell-killing curve with a large enough effect in the repeat runs, not every such curve was filed as active; note: nearly all actives have a fitted effect of over 40% in size)
Outline: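 PGC/ERR cells (2,000/well) plated 6 h, then compound-treated for 17.5 h at 37 C. Viability measured by CellTiter-Fluor fluorescence after 30 min at 37 C, multiplexed with the pathway assay.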

[8] = target: Thyrotropin receptor (Homo sapiens) (UniProt P16473); test: qHTS assay to identify small molecule agonists of the thyroid stimulating hormone receptor (TSHR) signaling pathway (AID 1224843; calls by dose curve; note: nearly all actives have a fitted effect of over 45% in size)
Outline: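 Cell line HEK293 with TSHR; density 800/well. Exposure 30 min RT. Readout HTRF cAMP (cAMP-d2/anti-cAMP-cryptate), 1 h RT before reading.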

[9] = qHTS assay to identify small molecule agonists of the hypoxia (HIF-1) signaling pathway - cell viability counter screen (AID 1224844; calls by dose curve; note: nearly all actives have a fitted effect of over 50% in size)
Outline: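 HRE-bla ME-180 cells, 2,000/well in 0.5% dialyzed FBS medium, treated 17 h at 37C with compounds. Viability read in the same wells as the bla reporter, by CellTiter-Glo luminescence after 30 min at room temperature.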

[10] = qHTS assay to identify small molecule agonists of H2AX (AID 1224845; active = well fitted activation curve with a large enough effect in the signal ratio in the repeat runs, not every such curve was filed as active; the % refers to the signal ratio)
Outline: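 Wild-type CHO-K1 cells plated overnight, then exposed 3 hr at 37C to compounds at 15 concentrations (0.76% DMSO). Lysed, then HTRF anti-pH2AX(S139)-cryptate/anti-H2AX-d2 detection after 24 hr at room temperature; emissions 665 and 620 nm.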

[11] = qHTS assay to identify small molecule agonists of the hypoxia (HIF-1) signaling pathway (AID 1224846; active = well fitted activation curve with a large enough effect in the signal ratio in the repeat runs, not every such curve was filed as active; the % refers to the signal ratio)
Outline: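 HRE-bla ME-180 beta-lactamase reporter cells in medium with 0.5% dialyzed FBS, pre-incubated 5 h then exposed to compounds 17 h at 37C, 5% CO2; reporter induction read with CCF4-AM FRET substrate.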

[12] = qHTS RealTime-Glo MT Cell Viability Assay in HepG2 cells - 24 hour (AID 1224867); note: nearly all actives have a fitted effect of over 50% in size
Outline: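 HepG2 suspension premixed with RealTime-Glo reagents is plated at 600 cells per well and left 5 h at 37 C/5% CO2. Compounds in DMSO then go in, and bioluminescence reflecting viable cell number is recorded over 40 h.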

[13] = qHTS RealTime-Glo MT Cell Viability Assay in HEK293 cells - 32 hour (AID 1224868); note: top concentration of the series differs between compounds; nearly all actives have a fitted effect of over 50% in size
Outline: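 Reads taken at 0, 8, 16, 24, 32 and 40 h from the same wells. HEK293 cells (600/well) carried RealTime-Glo reagents from seeding, with compound added after a 5 h settle at 37 C.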

[14] = A CellTox Green Cytotoxicity Assay to monitor cytotoxicity in HEK293 cells - 0 hour (AID 1224869); note: nearly all actives have a fitted effect of over 50% in size; note: potency is the fitted concentration of half-maximal effect
Outline: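 HEK293 cells, 600/well, were preincubated 5 hours and then exposed to compounds at 37 C for up to 40 hours. A cell-impermeant cyanine dye staining dead-cell DNA was read by fluorescence at 0, 8, 16, 24, 32 and 40 h time points.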

[15] = qHTS assay to identify small molecule antagonists of the estrogen related receptor signaling pathway with the pleiotropic PPARgamma coactivator (PGC) from Tox21 10K library (AID 1224841; call rule not given here)
Outline: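 PGC/ERR cell line, 2,000 cells/well, pre-incubated 6 hours at 37 C, then exposed to compounds for 18 hours at 37 C; luciferase read with One-Glo luminescence after 30 min at room temperature.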

[16] = qHTS assay to identify small molecule agonists of the estrogen related receptor signaling pathway with the pleiotropic PPARgamma coactivator (PGC) from Tox21 10K library (AID 1224842); note: nearly all actives have a fitted effect of over 15% in size
Outline: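 PGC/ERR reporter cells (NTP line) were seeded 2,000 per well, rested 6 h at 37 C/5% CO2, then pin-dosed with compounds in DMSO for 18 h at 37 C; luciferase read by One-Glo luminescence after 30 min at room temperature.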

[17] = qHTS assay to identify small molecule agonists of H2AX - cell viability counter screen (AID 1224847; calls by dose curve; note: top concentration of the series differs between compounds; nearly all actives have a fitted effect of over 30% in size)
Outline: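 After overnight plating of 1000 CHO-K1 cells per well, a 15-concentration compound series was applied for 3 hr at 37C. Luminescence from CellTiter-Glo, read following 30 min at room temperature, reflected cell viability.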

[18] = qHTS assay to identify small molecule antagonists of the estrogen related receptor (ERR) signaling pathway from Tox21 library (AID 1224848); note: nearly all actives have a fitted effect of over 50% in size
Outline: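 Screening used an ERR reporter line supplied by NTP, exposed for 18 h at 37 C to library compounds delivered in DMSO. Signal was luciferase luminescence developed with ONE-Glo at room temperature for 30 min.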

[19] = qHTS assay to identify small molecule agonists of the estrogen related receptor (ERR) signaling pathway from Tox21 library (AID 1224849; calls by dose curve; note: nearly all actives have a fitted effect of over 15% in size); settings: ERR reporter cell line, ONE-Glo luciferase, 18 h
Outline: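 ERR reporter cells (NTP line) pre-incubated 6 hours at 37 C, then exposed to compounds for 18 hours at 37 C. ONE-Glo luciferase luminescence was read after 30 minutes at room temperature.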

Chain of Thyrotropin receptor (Homo sapiens) (P16473 whole entry, looked up): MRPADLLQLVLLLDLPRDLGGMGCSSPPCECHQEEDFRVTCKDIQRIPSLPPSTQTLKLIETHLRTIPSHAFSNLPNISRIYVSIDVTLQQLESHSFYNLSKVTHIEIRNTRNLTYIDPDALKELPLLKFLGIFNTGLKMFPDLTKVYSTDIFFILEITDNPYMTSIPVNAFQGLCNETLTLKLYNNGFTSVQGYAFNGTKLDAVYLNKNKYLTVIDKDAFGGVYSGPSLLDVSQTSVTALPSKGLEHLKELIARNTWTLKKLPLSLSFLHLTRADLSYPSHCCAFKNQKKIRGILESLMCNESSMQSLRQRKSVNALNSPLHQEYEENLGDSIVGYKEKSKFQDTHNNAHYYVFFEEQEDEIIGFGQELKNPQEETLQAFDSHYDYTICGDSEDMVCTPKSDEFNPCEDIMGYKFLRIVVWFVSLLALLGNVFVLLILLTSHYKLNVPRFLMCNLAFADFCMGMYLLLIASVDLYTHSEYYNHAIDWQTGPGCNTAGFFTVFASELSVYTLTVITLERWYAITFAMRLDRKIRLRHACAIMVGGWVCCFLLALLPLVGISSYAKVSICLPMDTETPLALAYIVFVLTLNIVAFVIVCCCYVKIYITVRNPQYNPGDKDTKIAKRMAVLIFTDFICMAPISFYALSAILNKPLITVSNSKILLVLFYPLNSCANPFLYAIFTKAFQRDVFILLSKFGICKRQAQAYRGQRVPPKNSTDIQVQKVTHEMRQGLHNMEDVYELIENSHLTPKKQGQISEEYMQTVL
Chain of Luciferin 4-monooxygenase (Photinus pyralis) (P08659 whole entry, looked up): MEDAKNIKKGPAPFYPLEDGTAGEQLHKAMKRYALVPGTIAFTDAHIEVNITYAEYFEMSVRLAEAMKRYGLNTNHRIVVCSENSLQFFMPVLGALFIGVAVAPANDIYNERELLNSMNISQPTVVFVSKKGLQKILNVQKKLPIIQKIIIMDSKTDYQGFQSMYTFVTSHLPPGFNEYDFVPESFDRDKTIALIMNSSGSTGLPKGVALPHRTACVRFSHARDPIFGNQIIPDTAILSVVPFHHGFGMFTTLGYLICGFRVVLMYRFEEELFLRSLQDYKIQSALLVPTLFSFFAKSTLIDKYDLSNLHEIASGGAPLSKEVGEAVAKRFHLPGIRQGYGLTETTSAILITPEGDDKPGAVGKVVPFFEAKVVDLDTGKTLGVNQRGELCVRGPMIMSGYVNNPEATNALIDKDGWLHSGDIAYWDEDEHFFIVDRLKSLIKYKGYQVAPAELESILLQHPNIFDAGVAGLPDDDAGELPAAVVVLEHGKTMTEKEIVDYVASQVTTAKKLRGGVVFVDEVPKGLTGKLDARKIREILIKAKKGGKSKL
Chain of Nuclear receptor subfamily 1 group I member 3 (Homo sapiens) (Q14994 whole entry, looked up): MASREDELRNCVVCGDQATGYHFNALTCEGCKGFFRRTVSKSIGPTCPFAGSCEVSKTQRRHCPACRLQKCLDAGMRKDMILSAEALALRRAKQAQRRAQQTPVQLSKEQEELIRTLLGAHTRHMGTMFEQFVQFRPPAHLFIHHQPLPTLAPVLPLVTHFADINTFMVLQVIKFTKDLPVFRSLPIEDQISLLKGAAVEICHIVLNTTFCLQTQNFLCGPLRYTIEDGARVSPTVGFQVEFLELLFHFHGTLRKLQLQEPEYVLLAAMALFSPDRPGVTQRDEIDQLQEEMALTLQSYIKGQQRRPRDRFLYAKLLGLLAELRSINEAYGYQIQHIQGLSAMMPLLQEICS

C=C(C)C(=O)OCC(CC)(COC(=O)C(=C)C)COC(=O)C(=C)C
Potency [1]: inactive
Potency [2]: inactive
Potency [3]: inactive
Potency [4]: inactive
Potency [5]: inactive
Potency [6]: inactive
Potency [7]: inactive
Potency [8]: inactive
Potency [9]: inactive
Potency [10]: inactive
outcome [11]: inactive
Potency [12]: inactive
Potency [13]: inactive
Potency [14]: inactive and 42.9 µM (active)

CC(C)(CO)COC(=O)C(C)(C)CO
Potency [1]: inactive
Potency [2]: inactive
Potency [3]: inactive
Potency [4]: inactive
Potency [5]: inactive
Potency [6]: inactive
Potency [7]: inactive
Potency [15]: inactive
Potency [16]: inactive
Potency [8]: inactive
Potency [9]: inactive
Potency [10]: inactive
outcome [11]: inactive
Potency [17]: inactive
Potency [18]: inactive
activity change, positive = activation ([19]; at 92.4 µM (top of the series)): 2.22% (inactive) and 0.644% (inactive)
Potency [14]: inactive

NC(=O)/N=N/C(N)=O
Potency [1]: inactive
Potency [2]: 31.8 µM (active) and 25.2 µM (active)
Potency [3]: inactive
Potency [4]: inactive
Potency [5]: inactive
Potency [6]: inactive
Potency [7]: inactive
Potency [15]: inactive
Potency [16]: inactive
Potency [9]: inactive
Potency [10]: inactive
outcome [11]: inactive
Potency [17]: inactive
Potency [18]: inactive
activity change, positive = activation ([19]; at 92.4 µM (top of the series)): 0.308% (inactive) and 1.1% (inactive)

CCCCCCC(C)(C)S
Potency [1]: inactive
Potency [2]: inactive
Potency [3]: inactive
Potency [4]: inactive
Potency [5]: inactive
Potency [6]: inactive
Potency [7]: inactive
Potency [8]: inactive
Potency [9]: inactive
Potency [10]: inactive
outcome [11]: inactive
Potency [17]: inactive
Potency [12]: inactive
Potency [14]: inactive

Cn1c([N+](=O)[O-])cnc1COC(N)=O
Potency [1]: inactive
Potency [2]: inactive
Potency [3]: inactive
Potency [4]: inactive
Potency [5]: inactive
Potency [6]: inactive
Potency [7]: inactive
Potency [15]: inactive
Potency [16]: inactive
Potency [9]: inactive
Potency [10]: inactive
Potency [17]: inactive
Potency [18]: inactive
activity change, positive = activation ([19]; at 42.5 µM (top of the series)): 3.23% (inactive)
activity change, positive = activation ([19]; at 92.4 µM (top of the series)): 6.73% (inactive)
Potency [12]: inactive
Potency [13]: inactive

NCCNCCNCCNCCN
Potency [1]: inactive
Potency [2]: inactive
Potency [3]: inactive
Potency [4]: inactive
Potency [5]: inactive
Potency [6]: inactive
Potency [7]: inactive
Potency [15]: inactive
Potency [16]: inactive
Potency [8]: inactive
Potency [9]: inactive
Potency [10]: inactive
outcome [11]: inactive
Potency [17]: inactive
Potency [18]: inactive
activity change, positive = activation ([19]; at 8.39 µM (top of the series)): 3.41% (inactive)
activity change, positive = activation ([19]; at 92.4 µM (top of the series)): 2.98% (inactive)
Potency [12]: inactive
Potency [13]: inactive

Nc1nc2ncc(CNc3ccc(C(=O)N[C@@H](CCC(=O)O)C(=O)O)cc3)nc2c(=O)[nH]1
Potency [1]: inactive
Potency [2]: inactive
Potency [3]: inactive
Potency [4]: inactive
Potency [5]: inactive
Potency [6]: inactive
Potency [7]: inactive
Potency [8]: inactive
Potency [9]: inactive
Potency [10]: inactive
Potency [17]: inactive
Potency [12]: inactive

Clc1ccc(Cl)c(Cl)c1Cl
Potency [1]: inactive
Potency [2]: inactive
Potency [3]: inactive
Potency [4]: inactive
Potency [5]: inactive
Potency [6]: inactive
Potency [7]: inactive
Potency [8]: inactive
Potency [9]: inactive
Potency [10]: inactive
outcome [11]: inactive
Potency [17]: inactive
Potency [12]: inactive
Potency [13]: inactive
